The structures appear in SMILES notation. Inconclusive results are not listed. Entries that show only a call come without a potency. Calls of active or inactive are those of the source. The call rests on the fitted dose curve; in most records, active means well fitted inhibition curve with a large enough effect; inconclusive means small, poorly fitted or top-dose-only effect; inactive means no such curve, though single readings can be large or run the other way.

Chain of Tumor susceptibility gene 101 protein (Homo sapiens) (Q99816 whole entry, looked up, the tested form may be a part): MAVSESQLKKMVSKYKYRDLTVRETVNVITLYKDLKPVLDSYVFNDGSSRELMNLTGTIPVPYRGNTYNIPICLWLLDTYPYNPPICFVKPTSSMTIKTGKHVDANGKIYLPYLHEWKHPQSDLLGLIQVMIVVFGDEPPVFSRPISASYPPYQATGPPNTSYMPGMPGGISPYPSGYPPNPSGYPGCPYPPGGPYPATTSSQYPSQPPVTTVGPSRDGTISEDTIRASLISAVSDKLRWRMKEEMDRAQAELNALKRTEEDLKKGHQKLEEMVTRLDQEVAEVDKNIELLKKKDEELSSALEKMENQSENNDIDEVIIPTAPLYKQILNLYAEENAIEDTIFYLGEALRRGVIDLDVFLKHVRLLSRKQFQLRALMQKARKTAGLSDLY

This experiment concerns the target Tumor susceptibility gene 101 protein (Homo sapiens) (UniProt Q99816). Nature of the experiment: qHTS Assay for Iinhibitors of HIV-1 Budding by Blocking the Interaction of PTAP/TSG101: Hit Validation (AID 651600). Further: nearly all actives have a fitted effect of over 70% in size. To be noted: PTAP peptide/TSG101 UEV interaction, biochemical assay; series mostly up to 57.5 µM. The procedure, abridged:
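Fluorescence polarization binding assay: Tsg101 binding domain (10 uM final) pre-dispensed with compounds, then FITC-labeled PTAP-motif peptide (50 nM final) added; 20 min at r.t. in HEPES pH 7.5 buffer with NaCl, Tween 20, EDTA, TCEP.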
Consider `COc1ccccc1NC(=O)C(C)OC(=O)C1CC(=O)N(c2ccc3c(c2)OCCO3)C1` (stereo not given), for which the Potency result is “inactive”.
In the case of `COc1ccc(C(=O)c2sc3nc(C)cc(-c4cccs4)c3c2N)cc1` it was “inactive”; in that of `O=[N+]([O-])c1ccc(-c2ccc(/C=N/Nc3nc(N4CCCC4)nc(N4CCCC4)n3)o2)cc1`, “inactive”; in that of `COc1ccc(C(=O)c2sc3nc(C)cc(-c4cccs4)c3c2N)cc1OC`, “inactive”.
For the compound `CCOc1ccc(NC(=O)N(C2CCCCC2)C(C)c2ccncc2)cc1` (stereo not given), the Potency entry was “inactive”.

The values above are taken from PubChem BioAssay (NCATS).
